Screening data deposited in PubChem BioAssay by National Center for Advancing Translational Sciences (NCATS).
Rows were chosen to be rich in hits. Some 4.8% of all compounds tested hit in one or more screens of this group.
15-hLO inh = qHTS Assay for Inhibitors of 15-hLO (15-human lipoxygenase). Polyunsaturated fatty acid lipoxygenase ALOX15 (Homo sapiens), P16050. purified 15hLO-1, xylenol orange hydroperoxide absorbance. Potency, µM (top dose mostly 57.1 µM), without a hit: top-dose activity change, negative = inhibition, usual class: inhibitors. hit rate 1.4% among 74,000. AID 887, 2007; note: % is set by controls: 0 for no effect and ±100 for the full control effect; nearly all actives have a fitted effect of over 55% in size
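40 nM 15hLO-1 + cpd, 15 min RT; start w/ 50 uM AA (final), 6 min RT; stop/detect w/ 200 uM XO + 300 uM Fe(II) in 50 mM H2SO4, 30 min; A573/A405. Buffer 25 mM Hepes pH 7.5, 0.01% Triton X-100. No-enzyme wells as negative control.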
TSHR ag = qHTS Assay for Agonists of the Thyroid Stimulating Hormone Receptor; HEK293-CNG-TSHR cells (CNG channel as cAMP sensor), membrane potential dye, cAMP; Potency, µM (highest dose often 57.1 µM), for inactives: top-dose activation, actives largely listed as activators; hit rate 0.48% among 73,000; AID 926, 2007; active = well fitted activation curve with a large enough effect in the main read-out, with a control signal flat, not every such curve was filed as active; inconclusive = small, poorly fitted or top-dose-only effect, or a change in a side signal; inactive = no such curve, though single readings can be large or run the other way; % of control where 0% means no effect;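 note: the control signal comes from parental cells without the receptor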
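HEK 293 cells stably expressing TSHR and a modified CNG channel, with CNG-only parental cells as counterscreen, were preloaded 60 min at room temperature with membrane potential dye containing 100 uM RO 20-1724. Compound exposure was 30 min, and depolarization was read as fluorescence at 590 nm.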
Caspase-1 inhib = qHTS Assay for Allosteric/Competitive Inhibitors of Caspase-1. P29466. Caspase-1 enzyme, Ac-WEHD-AFC fluorogenic rate. Potency, µM (titrated, usually from 57.5 µM), inactives show at the top dose activity change, negative = inhibition, most hits filed as inhibitors. hit rate 0.03% among 75,000. AID 900, 2007;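 note: plate controls were vehicle for no effect and no substrate for full effect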
ERK AVP inh = qHTS Assay for Inhibitors of the ERK Signaling Pathway using a Homogeneous Screening Assay. HEK293-V1b, vasopressin-stimulated pERK AlphaScreen. Potency, µM (top dose mostly 57.5 µM), inactives show top-dose activity, negative = inhibition, hits mostly inhibitors. hit rate 0.99% among 72,000; note: % is set by controls: 0 for no effect and ±100 for the full control effect; nearly all actives have a fitted effect of over 55% in size
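HEK293 cells stably expressing V1b receptor, preincubated 30 min at 37 °C with compound, then stimulated 5 min with 25 nM vasopressin. Phospho-ERK by AlphaScreen SureFire after 5 h RT; normalized to DMSO and vasopressin; AC50 by Hill fit.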
Casp7 inh = qHTS Assay for Allosteric/Competitive Inhibitors of Caspase-7. hit rate 0.02% among 75,000. recombinant caspase-7, Ac-DEVD-AFC fluorescence rate. P55210. AID 889, 2007. Potency, µM (top dose mostly 57.5 µM), inactives show at the highest dose activity change, negative = inhibition, hits mostly inhibitors; active = well fitted inhibition curve with a large enough effect in the main read-out, with a control signal flat, not every such curve was filed as active; inconclusive = small, poorly fitted or top-dose-only effect, or a change in a side signal; note: % of control where 0% means no effect
HEK293 cAMP cs = qHTS Assay for Agonists of the Thyroid Stimulating Hormone Receptor: Activators of Intracellular cAMP Concentrations in Parental HEK 293 | Potency, µM (doses to about 57.1 µM), inactives show top-dose activation, hits mostly activators | hit rate 2.5% among 73,000 | parental HEK293 CNG cAMP sensor, membrane potential fluorescence; note: % of control where 0% means no effect; nearly all actives have a fitted effect of over 55% in size
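Parental HEK 293 cells stably expressing a modified CNG channel (no TSHR) report cAMP rise as membrane depolarization. Membrane potential dye with 100 uM RO 20-1724 was loaded for 60 min at room temperature, then compound added for 30 min; fluorescence read at 590 nm.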
* marks the source's active call; other numbers are inactive results; ? = inconclusive; nt = no result shown; [ ] = remark or other dose. Unless noted, calls come from the whole dose curve; as a rule, active = well fitted curve in the direction sought with a large enough effect; inconclusive = small, poorly fitted or top-dose-only effect, or another doubt; inactive = no such curve, though single readings can be large; an effect the other way counts as inactive or inconclusive. Potency is the fitted concentration of half-maximal effect.

SMILES	15-hLO inh	TSHR ag	Caspase-1 inhib	ERK AVP inh	Casp7 inh	HEK293 cAMP cs
Cc1nc2ccccc2c(=O)n1NCc1cc(Br)cs1	-10.6%	?	3.2%	7.4%	1.9%	15.8µM*
O=C(CSc1nc(-c2ccccc2)nc2c1CCCC2)N1CCOCC1	5.7%	12.6µM*	-1.9%	-8.6%	0.8%	23.0%
Cc1ccc(C(C(=O)NCc2ccco2)N(C(=O)Cn2nnc3ccccc32)c2ccccc2)o1 (stereo not given)	-0.7%	19.8%	-2.4%	42.4%	-6.0%	20.9%
OC(COc1ccc2cc(Br)ccc2c1)CN1CCCC1 (stereo not given)	-9.4%	3.7%	-2.1%	-18.6%	-1.4%	14.0%
CC1(C)CC(N2CCN(c3ccccc3)CC2)=CC(=[N+]2CCCC2)C1	4.2%	?	1.7%	-9.6%	-0.7%	7.94µM*
CCCn1c(=O)c2ccccc2n2c(SCc3c(C(=O)OCC)oc4ccccc34)nnc12	-21.1%	?	-0.7%	4.3%	0.2%	15.8µM*
CCCn1c(=O)c2ccccc2n2c(SCC(=O)NCc3cccs3)nnc12	-6.7%	?	-0.7%	?	-0.7%	20µM*
CO[C@H]1COC(=O)[C@@H](C)COC(=O)[C@@H](Cc2ccccc2)NC(=O)C/C=C\[C@H]1C	-0.3%[11.4 µM]	3.9%[11.4 µM]	1.2%[11.5 µM]	8.7%[11.5 µM]	-2.0%[11.5 µM]	0.1%[11.4 µM]
O=C(O)C1CCC(CNc2c(NC3CCCCC3)c(=O)c2=O)CC1 (stereo not given)	3.8%	38.2%	-2.4%	nt	-0.3%	26.0%
Cc1cc(CNC(=O)[C@@H]2C[C@H]2[C@@H](NP(=O)(c2ccccc2)c2ccccc2)c2ccccc2)nn1C	nt	4.3%	-0.3%	15.6%	0.3%	8.2%
COc1cccc(O)c1O	0.794µM*	nt	1.5%	-30.6%	-0.1%	nt
COc1ccccc1CNc1ncncc1-c1ccccc1CN(C)C	6.1%	9.0%	1.0%	-2.3%	-0.4%	16.4%
CC1CCC2CC1C2(C)C (stereo not given)	3.9%	-7.7%	-2.4%	0.9%	0.6%	4.7%
Cc1cc(C)n(-c2nc3c(c(=O)[nH]c(=O)n3C)n2C(C)C)n1	13.3%	-0.5%	1.6%	4.1%	6.8%	1.3%
CCOC(=O)C1=C(C)OC(N)=C(C#N)C1c1ccsc1 (stereo not given)	-8.7%	?	-2.0%	-16.3%	-3.2%	20µM*
CCCn1c(C)nc2c(N(CCN(C)C)Cc3ccccc3)nc(C)nc21	15.8µM*	?	-5.9%	?	-1.4%	?
O=C(O)/C=C\[C@H](O)c1ccc(Cl)cc1	?	?	1.5%	-2.9%	-0.3%	?
N#Cc1nc(-c2cccs2)oc1N1CCN(c2ccccc2)CC1	-5.0%	?	-5.9%	-16.5%	-3.9%	20µM*
COc1cc2c(cc1OC)-c1cc(=Nc3c(C)cc(C)cc3C)n(C)c(=O)n1CC2	?	?	-8.0%	6.31µM*	-8.5%	?
Cc1nc2cc(-c3cccc(Cl)c3)nn2c(N2CCN(C(=O)c3ccco3)CC2)c1C	2.7%	7.6%	-0.8%	6.4%	-0.1%	9.9%
C[C@@H]1CC2(OC[C@]3(C)O[C@H]23)O[C@H]2C[C@@]3(C)[C@@H]4CC[C@H]5C(C)(C)C(O[C@@H]6OC[C@@H](O)[C@H](O)[C@H]6O)CC[C@@]56C[C@@]46CC[C@]3(C)[C@@H]12 (stereo not given in full)	8.1%	3.6%	-3.8%	18.8%	-12.2%	-10.7%
CSc1nsc(SCC(=O)N2CCc3ccccc32)n1	-8.6%	?	-2.2%	4.7%	-0.3%	25.1µM*
COc1ccc(CN/C(C)=C(/C#N)C(N)=O)cc1OC	-6.4%	12.6µM*	-1.0%	-15.3%	-2.1%	-2.0%
COc1ccc(-c2cc(CCCC(=O)NCCc3cc(OC)ccc3OC)no2)cc1	-6.6%	?	-2.3%	-19.2%	-1.6%	31.6µM*
CCN1c2ccccc2-c2nc3ccccc3n2C1c1ccccn1 (stereo not given)	-8.8%	?	nt	1.6%	?	15.8µM*
SMILES	15-hLO inh	TSHR ag	Caspase-1 inhib	ERK AVP inh	Casp7 inh	HEK293 cAMP cs
CCOc1ccc(-n2c(Cc3ccccc3)nnc2SCc2c(C)noc2C)cc1	3.9%	15.8%	-1.3%	4.3%	-0.9%	27.6%
CCOC(=O)c1oc2ccccc2c1CSc1nnnn1-c1ccc(OC)cc1	-3.6%	?	-0.5%	-10.4%	-1.7%	15.8µM*
CC1CCC2C(C)(C)C3CC12CC[C@]3(C)O (stereo not given in full)	?	nt	2.5%	7.9%	-0.7%	nt
C=CCn1c(CCC(=O)O)ccc1-c1ccc(OC)cc1	12.6µM*	1.6%	-14.8%	-5.5%	-17.6%	-2.3%
CCCCCNCCCCC	1.4%	?	-2.8%	10.1%	0.1%	?
CCN1CCC[C@@H]1CNC(=O)c1c(OC)ccc(I)c1O	nt	-2.7%	nt	nt	nt	9.1%
COC(=O)c1ccccc1NC(=O)CSc1nnc(COc2cccc(OC)c2)n1C	4.4%	?	-2.0%	7.3%	2.3%	12.6µM*
N#Cc1cc2ccccc2nc1SCC(=O)Nc1ccc(S(=O)(=O)N2CCCC2)cc1	-4.3%	?	-1.4%	3.2%	1.2%	?
CCN1CCCC1CNC(=O)c1ccc(Cc2nc3ccccc3[nH]2)cc1 (stereo not given)	6.2%	-2.0%	-2.5%	nt	-0.1%	-6.4%
COc1ccc(CN(Cc2ccccn2)C(=O)CN2C(=O)COc3ccccc32)cc1	3.8%	13.0%	-1.3%	-13.6%	-0.2%	28.4%
Cc1ccc2c(c1)cc(CN(Cc1ccc3c(c1)OCO3)C(=O)c1cnccn1)c1nnnn12	3.2%	19.8%	1.2%	0.1%	-0.1%	18.1%
CN1CCN(C(=O)c2cnn3c(C(F)(F)F)cc(-c4ccc5c(c4)OCO5)nc23)CC1	-3.8%	15.2%	-6.3%	-4.7%	-2.5%	12.0%
O=C(c1ccncc1)N1CCC2(CC1)CN(c1ccccn1)C2	?	?	-2.3%	-20.1%	-2.5%	7.94µM*
Cc1cccc(C(=O)Nc2ccccc2C(=O)OCc2c(C)noc2C)c1	-9.2%	?	-1.0%	23.2%	-3.0%	15.8µM*
COC(=O)[C@@]1(Cc2ccc(OC)cc2)[C@H]2c3cc(C(=O)N4CCCC4)n(Cc4ccc(Cl)c(C(F)(F)F)c4)c3C[C@H]2CN1C(=O)c1ccccc1	nt	?	-1.5%	14.0%	-5.1%	?
C[C@](N)(COP(=O)(O)O)C(=O)O	3.6%[25.6 µM]	12.2%	-1.2%	4.6%	1.4%	18.2%
